Records with an inconclusive call do not appear. A call without a number means that no potency is given here. The source made the active and inactive calls. The call rests on the fitted dose curve; in most records, active means well fitted curve in the direction sought with a large enough effect; inconclusive means small, poorly fitted or top-dose-only effect, or another doubt; inactive means no such curve, though single readings can be large; an effect the other way counts as inactive or inconclusive.

Test system in the first assay: not listed separately
In words: qHTS of pediatric cancer cell lines to identify multiple opportunities for drug repurposing: Confirmatory screen for SK-N-SH cells (AID 1347129).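 Further: cells exposed to compound for 48 h before viability read; nearly all actives have a fitted effect of over 60% in size.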 Further: potency means the concentration at half of the fitted maximal effect. Conditions: SK-N-SH neuroblastoma cell viability; series mostly up to 46.1 µM. The method, boiled down:
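Cells (500-1,000/well) in growth media were settled 5 h at 37 degrees C, then given compounds for 48 h. Viability was read as CellTiter-Glo luminescence. Primary runs used MIPE at 11 points (0.78 nM-46 µM) and NPC at 8 points (0.59 nM-46 µM); follow-ups used 11 points.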
In the case of `O=C(O)c1ccc(-c2cc3cccnc3c(-c3ccc4nonc4c3)n2)cc1`, the Potency entry was “inactive”.
Take `O=C1c2ccccc2-[n+]2ccc3c([nH]c4ccccc43)c21`: the Potency result is “inactive”.
On the same count and under the same terms, next, `CC(=O)O[C@]1(C(C)=O)CC[C@@H]2[C@@H]3C[C@H](C)C4=CC(=O)CC[C@]4(C)[C@H]3CC[C@@]21C`: “inactive”.
The same measure, in the same setting: next, `COc1ncc(-c2ccc3nccc(-c4ccnnc4)c3c2)cc1NS(=O)(=O)c1ccc(F)cc1F`: 187 nM (active); `CC1(C)CCC[C@@]2(C)[C@@H]1CC[C@@]1(C)OC(=O)C[C@H]21`: “inactive”; `O=c1[nH]cnc2c1ncn2[C@H]1CC[C@@H](CO)O1`: “inactive”.
Consider `C=C1C(=O)[C@@]23C(CC[C@@H]1[C@H]2O)[C@@]12CO[C@]3(O)[C@@H](O)[C@@H]1C(C)(C)CC[C@@H]2O` (some centres not stated), for which the Potency was 10500 nM (active).
As to `CC1(C)O[C@H]2C[C@@H]3[C@H]4CCC5=CC(=O)C=C[C@]5(C)[C@@]4(F)[C@@H](O)C[C@]3(C)[C@]2(C(=O)CO)O1`, the Potency result was “inactive”.
As to `CC(C)n1nc(-c2ccc3oc(N)nc3c2)c2c(N)ncnc21`, the Potency is 590 nM (active).
Still for that read-out and setting: the entry for `CC1(C)S[C@H]2[C@H](NC(=O)[C@@H](N)c3ccc(O)cc3)C(=O)N2[C@@H]1C(=O)O` is “inactive”.
With `O=C1NC(=O)C(=Cc2ccc3c(c2)OC(F)(F)O3)S1`, the Potency entry was “inactive”.
The same measure, in the same setting: the figure for `NS(=O)(=O)c1cccc2c1C(=O)c1cccc(O)c1C2=O` is 2090 nM (active); for `CN(C)C1CCN(C(=O)c2ccc(NC(=O)Nc3nc(N4CCOCC4)nc(N4CCOCC4)n3)cc2)CC1` it is 3720 nM (active).
For the molecule `Nc1ncnc2c1ncn2[C@@H]1O[C@@H](CO)[C@H](O)[C@H]1O`, the Potency result is “inactive”.
The same measure, in the same setting: the entry for `CC[C@]1(O)C[C@@H]2CN(CCc3c([nH]c4ccccc34)[C@@](C(=O)OC)(c3cc4c(cc3OC)N(C=O)[C@@H]3C45CCN4CC=C[C@](CC)([C@H]45)[C@@H](OC(C)=O)[C@]3(O)C(=O)OC)C2)C1` (some centres not stated) is “inactive”.

The test system of the next assay is Zika virus NS2B-NS3 protease. Briefly: Primary screen GU AMC qHTS for Zika virus inhibitors (AID 1347154). Further: nearly all actives have a fitted effect of over 70% in size. Conditions: Zika NS2B-NS3 unlinked protease, AMC fluorogenic substrate; series mostly up to 54.1 µM. The method, boiled down: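 Unlinked Zika NS2B hydrophilic domain/NS3 protease domain noncovalent complex (25 nM final) in 10 mM Tris-HCl pH 8.0, 0.01% Tween 20, with AMC peptide substrate. Fluorescence (ex 340, em 450 nm) change over 15 min, room temperature; percent inhibition fitted to 4-parameter Hill equation.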
Background: Quantitative high-throughput screening tests each substance at several concentrations.
On to `NC1=N[C@@]2(c3cc(NC(=O)c4ccc(F)cn4)ccc3F)COC[C@@H]2CS1`, for which the Potency result was “inactive”.
Still for that read-out and setting: next, `CO[C@H]1C(=O)[C@]2(C)[C@@H](OC)C[C@H]3OC[C@@]3(OC(C)=O)[C@H]2[C@H](OC(=O)c2ccccc2)[C@]2(O)C[C@H](OC(=O)[C@H](O)[C@@H](NC(=O)OC(C)(C)C)c3ccccc3)C(C)=C1C2(C)C`: “inactive”; `O=C(O)c1ccc(-c2c[nH]c3ncc(-c4ccccc4)cc23)cc1C1CCCC1`: “inactive”; `CC[C@]1(O)C[C@@H]2CN(CCc3c([nH]c4ccccc34)[C@@](C(=O)OC)(c3cc4c(cc3OC)N(C)[C@H]3[C@@](O)(C(=O)OC)[C@H](OC(C)=O)[C@]5(CC)C=CCN6CC[C@]43[C@@H]65)C2)C1`: “inactive”.
Still for that read-out and setting: the entry for `COc1cc(N2CCC(N3CCN(C)CC3)CC2)ccc1Nc1ncc(Cl)c(Nc2ccccc2S(=O)(=O)C(C)C)n1` is “inactive”; for `O=C(NCc1ccncc1)C12C[C@H]3C[C@@H](C1)CC(c1ccc(Cl)cc1)(C3)C2` it is “inactive”; for `O=C1C(Cl)=C(NCCN2CCOCC2)C(=O)c2ncccc21` it is “inactive”.
In the case of `CC(=NNC(=S)N1CCC1)c1ccccn1`, the Potency entry was “inactive”.
For the molecule `OC[C@H]1O[C@@H](n2cnc3c2NC=NC[C@@H]3O)C[C@H]1O`, the Potency entry is “inactive”.
On the same count and under the same terms, the entry for `O=C(Nc1cccc(Br)c1)c1cccc(S(=O)(=O)N2CCCCCC2)c1` is “inactive”; for `CC(=O)Nc1ccc([C@H](C)C(=O)Nc2ncc(C(C)C)s2)cc1` it is “inactive”; for `O=c1cc(-c2ccc(O)cc2)oc2cc(O)cc(O)c12` it is “inactive”.
With `CC1(C)CCC2=C(O1)c1ccccc1C(=O)C2=O`, the Potency result is “inactive”.
Turning to `CC(=O)Oc1cc2c(s1)CCN(C(C(=O)C1CC1)c1ccccc1F)C2` (configuration not stated), the Potency entry is “inactive”.
On the same count and under the same terms, the entry for `COc1ccc(-c2coc3cc(O)cc(O)c3c2=O)cc1` is “inactive”.
As for `CCc1ccc(OCc2ccccc2C(=O)Nc2ccc3nc(C)cc(N)c3c2)cc1`, the Potency entry was “inactive”.
Regarding `N[C@@]1(C(=O)O)CS(=O)(=O)[C@H]2[C@H](C(=O)O)[C@H]21`, the Potency entry was “inactive”.
As to `O=C(O)c1ccc(-c2cc3cccnc3c(-c3ccc4nonc4c3)n2)cc1`, the Potency entry is “inactive”.
As for `CC(C)(C(=O)NCC(F)(F)C(F)(F)F)C(=O)N[C@@H]1C(=O)Nc2ccccc2-c2ccccc21`, the Potency entry was “inactive”.
Consider `O=C1c2ccccc2-[n+]2ccc3c([nH]c4ccccc43)c21`, for which the Potency entry is “inactive”.
The same measure, in the same setting: next, `CC(=O)O[C@]1(C(C)=O)CC[C@@H]2[C@@H]3C[C@H](C)C4=CC(=O)CC[C@]4(C)[C@H]3CC[C@@]21C`: “inactive”; `COc1ncc(-c2ccc3nccc(-c4ccnnc4)c3c2)cc1NS(=O)(=O)c1ccc(F)cc1F`: “inactive”.

These data come from PubChem BioAssay (NCATS).
